PubChem BioAssay AID651932 (Southern Research Specialized Biocontainment Screening …, 2012)
The source made the active and inactive calls. No rule for the calls is given here.

experiment: RSV cytopathic effect inhibition in HEp-2, counter-screen for VEEV inhibitor project, HEp-2 cells, set 2 (AID 651932); settings: series mostly up to 25 µM

Structure (SMILES) | outcome
CCN1CCN(Cc2nc3ccc([N+](=O)[O-])cc3c(=O)n2-c2ccccc2F)CC1 | inactive
COc1ccc(NC(=O)c2cc([N+](=O)[O-])ccc2N=C2CN(C)CCN2C)cc1 | inactive
CCN1CCN(C)CC1=Nc1ccc([N+](=O)[O-])cc1C(=O)Nc1ccccc1 | inactive
CN1CCN(C)C(=Nc2ccc([N+](=O)[O-])cc2C(=O)Nc2ccccc2)C1 | inactive
